From PubChem BioAssay AID2540 (Sanford-Burnham Center for Chemical Genomics, 2010) come the findings set out here.

Hit rate of the full screen: of about 330,000 compounds, about 4,100 (1.2%) were called active. The full list was thinned out, with actives kept by preference. A number with no mark means an inactive call. Rule as the data show it: active = inhibition above about 50%; inactive = the rest.

As a reminder, the inhibition is the change of the read-out against control, counted positive when it falls.

The target in the assay is Sentrin-specific protease 8 (Homo sapiens) (UniProt Q96LD8). Description: SENP8 protease inhibitors, primary screen, biochemical, luminescence (AID 2540). Particulars: purified SENP8, Z-RLRGG-aminoluciferin cleavage, at 10 µM, hits give high values.
Sequence of Sentrin-specific protease 8 (Homo sapiens) (Q96LD8 whole entry, looked up): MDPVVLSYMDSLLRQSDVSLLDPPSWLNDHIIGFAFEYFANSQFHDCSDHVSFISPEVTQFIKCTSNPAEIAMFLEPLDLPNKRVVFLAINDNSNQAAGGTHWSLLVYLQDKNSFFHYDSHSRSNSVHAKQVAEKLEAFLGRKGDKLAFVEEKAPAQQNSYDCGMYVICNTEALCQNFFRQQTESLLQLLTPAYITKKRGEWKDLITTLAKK
Regarding `Cc1ccc(CCCOC(=O)C[N+]2(C)CCCCC2)cc1`, the inhibition was 7.71%.
The result for `CC(C)C(=O)Nc1nnc(SCC(=O)N2C(C)CCCC2C)s1` (configuration not stated) reads -3.68%.
To `CN(C(=O)Nc1ccc(Cl)cc1)n1cnc2ccccc2c1=O` belongs -6.28%.
The result for `COc1ccc(CCNC(=O)C2CCCN2C(=O)Nc2ccccc2)cc1OC` (configuration not stated) reads -4.97%; that for `O=C(Nc1ccn(Cc2ccccc2)n1)c1n[nH]c([N+](=O)[O-])c1Cl`, 97.2% (active); that for `Brc1ccccc1CN1CCC(Cc2ccccc2)CC1`, 3.24%.
`Brc1ccc2nc(N3CCCC3)sc2c1`: the inhibition was 85.2% (active).
The result for `Cc1cc(N2CCOCC2)nc(-c2ccc(Br)cc2)n1` reads -13.3%; that for `CC(C)c1c(C(=O)N/N=C/c2ccc(-c3ccccc3)cc2)nnn1-c1nonc1N`, 9.04%; that for `O=C(CCc1ccccc1)Nc1ccc(NC(=O)C2CC2)nc1`, -0.592%.
To `Cc1ccccc1NCC(=O)N/N=C\c1ccc([N+](=O)[O-])s1` belongs 33%; to `O=C(CNCc1ccco1)Nc1cc(S(=O)(=O)N2CCOCC2)ccc1N1CCCC1`, -6.3%; to `C=CCNC(=S)N1CCN(CCN=Cc2c(C)[nH]n(-c3ccc([N+](=O)[O-])cc3)c2=O)CC1`, 61.4% (active).
The result for `CC[N+](C)(CC)CCC[n+]1c(-c2ccccc2)c2cc(N)ccc2c2ccc(N)cc21` reads 96.5% (active); that for `CC(C)n1cnc2c(NCc3ccccc3)cc(OCC3CCN(C)CC3)cc21`, 44.5%; that for `CSc1ccc(/C=N\NC(=O)CC(=O)NC(C)C)cc1`, 5.31%.
As to `Cc1cccc(NS(=O)(=O)c2ccc(C)c(C(=O)NCC(c3ccccc3)N(C)C)c2)c1` (configuration not stated), the inhibition is 8.98%.
To `COc1cc(/C=N/N=C(\N)c2nonc2N)cc(OC)c1OC` belongs -1.1%.
On to `Cc1cccnc1CCNC(=O)C1CCC(=O)N(Cc2cccc(F)c2)C1` (configuration not stated), for which the inhibition was -1.77%.
The result for `Cc1cccc(C)c1NC(=O)CNC(=O)c1ccc2c(c1)OCCO2` reads -10.7%; that for `CC(=O)c1cnc(SCC(=O)O)nc1C`, 6.9%; that for `Cc1cc(/C=N/NC(N)=O)c(C)n1C1CCCCC1`, -15.2%.
With `O=C(NN1C(=O)C2C3C=CC(O3)C2C1=O)c1ccccc1` (configuration not stated), the inhibition is -0.512%.
To `Cc1ccccc1Nc1nc(-c2cccnc2)cs1` belongs 44%; to `CC(C)Cn1c(N)c(C(=O)NCc2cccs2)c2nc3ccccc3nc21`, 90% (active); to `CC1(c2ccc3ccccc3c2)NC(=O)NC1=O` (configuration not stated), -0.811%.
To `COc1ccc(C2=NOC(COC(=O)c3ccc4ccccc4n3)C2)cc1` (configuration not stated) belongs -6.73%.
The result for `Cc1nnc(SCc2ccc(C(=O)c3ccc(Cl)cc3)o2)n1-c1ccccc1` reads -8.59%; that for `O=C(O)C(F)(F)C(NCc1ccccc1)c1ccccc1` (configuration not stated), -6.64%.
With `Cc1ccc(C(=O)NNC2=Nc3cc([N+](=O)[O-])ccc3OC2)cc1`, the inhibition was -6.4%.
As to `CC(C)CC(O)C1CCN(C(=O)CCc2nnc(-c3ccc4c(c3)OCO4)o2)CC1` (configuration not stated), the inhibition was -8.01%.
The result for `N=c1oc2ccccc2cc1C(=O)NCc1ccccc1` reads -17.9%; that for `N#CC1=C(N)C(C#N)(C#N)[C@H](c2ccsc2)[C@H]2COCC=C12`, -3.51%.
To `Cc1cc(C)nc(NC(=O)c2cccc([N+](=O)[O-])c2)c1` belongs -2.37%; to `COC(=O)c1ccc(/C=C/c2c(-c3ccc(OC)cc3)sc3ccccc23)cc1`, -2.53%; to `CCCCn1c(N)c(N(CC(C)C)C(=O)CN(C)S(=O)(=O)c2ccc(F)cc2)c(=O)[nH]c1=O`, 2.26%.
The result for `COc1cccc(NC(=O)c2ccc3c(SCC(=O)O)c4c(nc3c2)CCCC4)c1` reads -3.32%.
Regarding `CC(C)CC(=O)N/C(N)=N/c1nc2ccccc2s1`, the inhibition is 17%.
To `Cc1nn(-c2ccccc2)c2c1C(=O)NC(=O)C(C)(C)C2` belongs 4.21%.
`Cc1ccccc1NS(=O)(=O)CCCCC(Cl)(Cl)Cl`: the inhibition is 7.88%.
To `NC(=O)c1ccc(Nc2ccc3nonc3c2[N+](=O)[O-])cc1` belongs 2.67%; to `COc1cc(/C=C(\C#N)c2nc3c(s2)CC(C)CC3)ccc1O` (configuration not stated), -4.73%.
Turning to `COc1cccc(C(=O)Nc2nnc(S(=O)(=O)N(C)c3ccccc3)s2)c1`, the inhibition was -5.38%.
To `Cc1[nH]n(-c2ccc([N+](=O)[O-])cc2)c(=O)c1C=NCCN1CCN(C(=O)c2ccccc2F)CC1` belongs 64.8% (active).
The result for `O=C(Nc1c2c(nn1-c1ccccc1)CS(=O)(=O)C2)C1CCCC1` reads -3.98%; that for `O=S(=O)(NCC1CCCO1)c1cnc(Cl)c(Cl)c1` (configuration not stated), 3.51%; that for `C/C(=N\NC(=O)CNC(=O)C(c1ccccc1)c1ccccc1)c1ccc(C)cc1`, -7.34%.
The result for `CCn1c(SCC(=O)NC2CC2)nnc1-c1ccccc1OC` reads -9.1%; that for `CC(=C/c1ccccc1)/C=N/NC(=O)c1cc(C)oc1C`, 73.3% (active).
On to `CCOc1ccc(C(O)Cn2c(=N)n(CCN3CCCCC3)c3ccccc32)cc1` (configuration not stated), for which the inhibition is 4.64%.
To `O=[N+]([O-])c1ccc2oc(-c3cccc(O)c3)nc2c1` belongs 84.7% (active).
To `C/C(=N\NC(=O)CC(C)C)c1c(C(F)(F)F)[nH]n(-c2nc3ccccc3s2)c1=O` belongs 96.3% (active).
To `Cc1ccccc1N1CC(c2nc3ccccc3[nH]2)CC1=O` (configuration not stated) belongs 2.73%.
Regarding `N#Cc1ccc(S(=O)(=O)NCC(=O)OCC(=O)NCCc2ccccc2)cc1`, the inhibition was 2.9%.
The result for `O=C(Nc1ccc(NC(=O)c2ccc3c(c2)OCO3)cc1)c1cccc(Cl)c1` reads -4.6%; that for `CCOC(=O)c1cccnc1NC(=O)c1ccncc1`, -5.42%; that for `O=C(Nc1ccccc1)Nc1ccccc1C(=O)NCc1ccco1`, 65.9% (active).
The result for `Cc1ccc(-n2[nH]c(C)c(/C=N/NC(=O)c3cccc([N+](=O)[O-])c3)c2=O)cc1C` reads -5.78%; that for `O=C(Nc1ccc2ccccc2c1)/C(=C\c1ccc2c(c1)OCO2)NC(=O)c1ccco1`, 10.3%; that for `COc1ccc2c(c1)C=CC1(O2)N(CCO)c2ccccc2C1(C)C` (configuration not stated), 0.788%.
As to `Cc1ccccc1N/N=C/c1ccc(N2CCOCC2)cc1`, the inhibition is -7.47%.
On to `CC(OC(=O)CNC(=O)c1cccc(F)c1)C(=O)NC1CCCCC1C` (configuration not stated), for which the inhibition was -11.2%.
For the compound `NC1=NC(=O)C(Cc2cccc(Cl)c2)S1` (configuration not stated), the inhibition was -2.31%.
As for `Cn1nnnc1-c1cc(Cl)cc(Cl)c1`, the inhibition was 3.44%.
The result for `C/C(=N\NC(=O)c1ccc(C)cc1)C1C(=O)c2ccccc2C1=O` reads 86.8% (active).
Turning to `Clc1ccc(COn2c(-c3ccc(Cl)cc3Cl)nc3ncccc32)cc1`, the inhibition is 1.77%.
To `COc1ccc(Br)cc1C(=O)NC(=S)Nc1cc(-c2nc3ccccc3[nH]2)ccc1C` belongs 3.06%; to `COc1cc(NC(=O)COC(=O)c2ccc([N+](=O)[O-])s2)cc(OC)c1OC`, 63.8% (active).
The result for `NC(=O)c1ccc(Nc2ccc3c(c2)CCC3)c([N+](=O)[O-])c1` reads -12.7%.
The result for `O=C(Nc1ccc(C2CC2(Cl)Cl)cc1)c1cccc([N+](=O)[O-])c1` (configuration not stated) reads 50.5% (active); that for `O=C(NCC1CCCO1)c1cc2c(s1)CCCC2` (configuration not stated), 0.761%.
Turning to `COc1ccc(C(=O)NC(=S)Nc2ccc(Cl)cn2)cc1OC`, the inhibition is -13.1%.
The result for `Cc1ccc(C(=O)N/C(=C/c2cccnc2)C(=O)O)cc1` reads -10.8%; that for `O=C(c1ccc(S(=O)(=O)c2ccccc2)cc1)N1CCCCCC1`, -5.04%.
To `Cc1ccc(NC(=O)c2cc(-c3ccccc3O)n[nH]2)cc1C` belongs -13.8%.
The result for `C/C(=N/OC(=O)c1cccc(C(F)(F)F)c1)c1cnccn1` reads -12.8%; that for `COc1cc(/C=C(\C#N)c2nc3ccccc3[nH]2)ccc1O`, 91.8% (active).
Regarding `Fc1cccc(Cl)c1COc1ccc(-c2nnco2)cc1`, the inhibition is -0.803%.
To `CCCOc1ccc(C(=O)NCCc2ccccc2)cc1` belongs 52% (active); to `O=C(O)c1ccc(/C=N/Nc2nc(N3CCCCC3)nc(N3CCCCC3)n2)cc1`, -10.8%; to `COc1ccc(/C=C2\SC(=O)N(CCC(=O)NCCCn3ccnc3)C2=O)cc1`, -11.9%.
Take `COc1ccc(/C=C2\SC(=O)N(CCC(=O)NC3CCS(=O)(=O)C3)C2=O)cc1` (configuration not stated): the inhibition is 2.13%.
To `COc1ccc(/C=N/Nc2ccccc2C(=O)O)cc1` belongs 96.1% (active).
Take `O=c1ccnc(Nc2ccc(Cl)cc2)[nH]1`: the inhibition was -3.3%.
The result for `CC(C)CN(Cc1c(O)ccc2c(=O)c(-c3ccccc3)coc12)CC(C)C` reads -6.97%.
To `CCC1C/C(=C/c2cccs2)C(=O)/C(=C/c2cccs2)C1` (configuration not stated) belongs -8.62%; to `CCOc1ccccc1C1CC(c2ccc(Cl)cc2)Nc2nc(N)nn21` (configuration not stated), 0.924%.
